# Measured values published in article PMC7862700, “An all-to-all approach to the identification of sequence-specific readers for epigenetic DNA modifications on cytosine”.
# How the values were obtained:
# Assay in all cases: DAPPL (digital affinity profiling via proximity ligation, sequencing); 10 mM Tris-HCl pH 7.5, 50 mM NaCl, 1 mM DTT, 4% glycerol, room temperature, 30 min; GST-TFs on glutathione beads, 16-mer random dsDNA library, 0.1% formaldehyde crosslink after washing; high values mean tight binding
# FLI1 = target: T1, FLI1 (Homo sapiens, UniProt Q01543 1-452); details: protein: recombinant; tags: N-terminal GST; dsDNA, one strand shown
# T1 sequence: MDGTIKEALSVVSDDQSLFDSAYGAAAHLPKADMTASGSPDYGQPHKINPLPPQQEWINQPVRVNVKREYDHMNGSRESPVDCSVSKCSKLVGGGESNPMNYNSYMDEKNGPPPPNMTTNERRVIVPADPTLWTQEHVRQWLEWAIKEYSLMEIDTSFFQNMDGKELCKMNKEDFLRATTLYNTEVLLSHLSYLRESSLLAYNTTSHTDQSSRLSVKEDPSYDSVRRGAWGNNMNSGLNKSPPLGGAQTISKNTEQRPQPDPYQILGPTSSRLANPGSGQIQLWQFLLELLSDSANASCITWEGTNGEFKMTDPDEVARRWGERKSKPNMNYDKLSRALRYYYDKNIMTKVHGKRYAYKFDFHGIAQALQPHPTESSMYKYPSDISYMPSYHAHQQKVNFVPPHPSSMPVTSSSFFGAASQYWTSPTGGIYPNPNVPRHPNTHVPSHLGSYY
# How it was run: (§1)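 GST fusions of human transcription factors were expressed in yeast and captured with glutathione beads. Once given DNA barcodes and pooled alongside a tag-only sample, they were incubated for 30 min at room temperature with 200 nmole of a random double-stranded 16-mer DNA library in Tris/NaCl/DTT/glycerol buffer, then washed, crosslinked (0.1% formaldehyde), proximity-ligated, PCR-amplified and sequenced on an Illumina NextSeq500. The binding signal of each hexamer is its read frequency for a factor divided by its frequency for the tag-only sample.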
# ELK1 = target: T2, ELK1 (Homo sapiens, UniProt P19419 1-428); details: protein: recombinant; tags: N-terminal GST; dsDNA, one strand shown
# T2 sequence: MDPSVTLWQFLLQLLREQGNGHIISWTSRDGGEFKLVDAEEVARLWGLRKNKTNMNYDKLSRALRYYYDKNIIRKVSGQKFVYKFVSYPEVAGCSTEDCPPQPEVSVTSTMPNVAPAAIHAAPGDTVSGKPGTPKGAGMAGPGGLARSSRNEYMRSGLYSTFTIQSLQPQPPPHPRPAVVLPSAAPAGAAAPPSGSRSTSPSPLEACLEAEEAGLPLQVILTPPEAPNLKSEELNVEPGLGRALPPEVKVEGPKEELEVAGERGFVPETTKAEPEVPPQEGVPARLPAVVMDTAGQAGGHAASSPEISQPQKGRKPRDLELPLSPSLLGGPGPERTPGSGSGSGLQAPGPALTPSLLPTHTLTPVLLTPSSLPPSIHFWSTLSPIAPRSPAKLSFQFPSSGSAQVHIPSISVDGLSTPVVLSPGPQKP
# How it was run: as §1
# GABPA = target: T3, GABPA (Homo sapiens, UniProt Q06546 1-454); details: protein: recombinant; tags: N-terminal GST; dsDNA, one strand shown
# T3 sequence: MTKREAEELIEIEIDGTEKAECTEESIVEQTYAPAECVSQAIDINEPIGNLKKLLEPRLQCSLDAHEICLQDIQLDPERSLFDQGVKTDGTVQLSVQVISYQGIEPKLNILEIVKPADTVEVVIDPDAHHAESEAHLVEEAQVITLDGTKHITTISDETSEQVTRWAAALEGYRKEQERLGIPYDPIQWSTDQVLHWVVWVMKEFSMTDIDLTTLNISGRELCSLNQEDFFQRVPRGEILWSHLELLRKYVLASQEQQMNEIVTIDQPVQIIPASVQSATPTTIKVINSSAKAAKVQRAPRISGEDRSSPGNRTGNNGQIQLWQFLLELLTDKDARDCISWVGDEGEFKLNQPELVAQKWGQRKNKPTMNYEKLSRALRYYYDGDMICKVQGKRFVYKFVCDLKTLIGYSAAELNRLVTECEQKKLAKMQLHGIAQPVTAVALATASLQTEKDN
# How it was run: as §1
# ERG = target: T4, ERG (Homo sapiens, UniProt P11308 1-479); details: protein: recombinant; tags: N-terminal GST; dsDNA, one strand shown
# T4 sequence: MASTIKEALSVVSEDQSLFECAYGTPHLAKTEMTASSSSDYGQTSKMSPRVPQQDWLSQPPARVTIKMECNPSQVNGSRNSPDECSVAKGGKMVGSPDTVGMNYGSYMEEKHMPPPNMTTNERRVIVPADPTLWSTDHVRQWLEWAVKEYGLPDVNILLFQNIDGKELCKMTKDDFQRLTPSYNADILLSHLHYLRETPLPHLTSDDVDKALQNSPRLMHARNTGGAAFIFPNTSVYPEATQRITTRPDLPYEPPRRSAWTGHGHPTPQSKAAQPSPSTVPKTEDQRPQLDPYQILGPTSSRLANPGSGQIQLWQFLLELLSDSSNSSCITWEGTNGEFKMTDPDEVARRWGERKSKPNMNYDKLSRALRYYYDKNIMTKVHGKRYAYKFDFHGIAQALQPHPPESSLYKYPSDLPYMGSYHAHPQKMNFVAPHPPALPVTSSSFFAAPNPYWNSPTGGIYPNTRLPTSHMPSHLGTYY
# How it was run: as §1
# ELF1 = ELF1 (Homo sapiens, UniProt P32519 1-619); details: protein: recombinant; tags: N-terminal GST; dsDNA, one strand shown
# How it was run: as §1
# EHF = target: T5, EHF (Homo sapiens, UniProt Q9NZC4 1-300); details: protein: recombinant; tags: N-terminal GST; dsDNA, one strand shown
# T5 sequence: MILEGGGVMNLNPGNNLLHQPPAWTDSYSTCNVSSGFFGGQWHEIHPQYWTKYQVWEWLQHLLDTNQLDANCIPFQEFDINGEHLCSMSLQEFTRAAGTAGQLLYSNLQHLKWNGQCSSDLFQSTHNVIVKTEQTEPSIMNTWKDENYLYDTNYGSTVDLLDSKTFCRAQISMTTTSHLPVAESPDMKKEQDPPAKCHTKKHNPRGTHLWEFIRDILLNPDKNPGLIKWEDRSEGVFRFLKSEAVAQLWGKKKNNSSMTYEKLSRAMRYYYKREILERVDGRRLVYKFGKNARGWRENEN
# How it was run: as §1
# SPI1 = SPI1 (Homo sapiens, UniProt P17947 1-270); details: protein: recombinant; tags: N-terminal GST; dsDNA, one strand shown
# How it was run: as §1
# SPIB = SPIB (Homo sapiens, UniProt Q01892 1-262); details: protein: recombinant; tags: N-terminal GST; dsDNA, one strand shown
# How it was run: as §1
# ELK3 = target: T6, ELK3 (Homo sapiens, UniProt P41970 1-407); details: protein: recombinant; tags: N-terminal GST; dsDNA, one strand shown
# T6 sequence: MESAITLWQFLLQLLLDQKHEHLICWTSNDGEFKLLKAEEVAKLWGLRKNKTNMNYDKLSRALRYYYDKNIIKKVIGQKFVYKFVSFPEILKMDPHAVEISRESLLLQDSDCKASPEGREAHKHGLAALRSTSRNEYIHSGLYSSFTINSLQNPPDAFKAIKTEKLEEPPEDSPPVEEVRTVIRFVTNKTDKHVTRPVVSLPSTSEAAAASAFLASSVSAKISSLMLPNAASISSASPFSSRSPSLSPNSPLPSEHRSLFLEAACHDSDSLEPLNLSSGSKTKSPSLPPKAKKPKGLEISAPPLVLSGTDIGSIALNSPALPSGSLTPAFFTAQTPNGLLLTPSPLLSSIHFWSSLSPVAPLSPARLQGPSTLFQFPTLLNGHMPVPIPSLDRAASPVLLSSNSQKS
# How it was run: as §1
# FEV = target: T7, FEV (Homo sapiens, UniProt Q99581 1-238); details: protein: recombinant; tags: N-terminal GST; dsDNA, one strand shown
# T7 sequence: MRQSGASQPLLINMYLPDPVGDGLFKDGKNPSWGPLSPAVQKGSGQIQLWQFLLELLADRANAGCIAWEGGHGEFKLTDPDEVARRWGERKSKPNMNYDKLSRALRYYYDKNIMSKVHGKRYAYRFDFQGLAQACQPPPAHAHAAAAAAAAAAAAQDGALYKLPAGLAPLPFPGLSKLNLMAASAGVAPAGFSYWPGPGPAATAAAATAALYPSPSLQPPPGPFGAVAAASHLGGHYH
# How it was run: as §1
# ETV5 = ETV5 (Homo sapiens, UniProt P41161 1-510); details: protein: recombinant; tags: N-terminal GST; dsDNA, one strand shown
# How it was run: as §1
# HSF1 = HSF1 (Homo sapiens, UniProt Q00613 1-529); details: protein: recombinant; tags: N-terminal GST; chain copies: 3; dsDNA, one strand shown
# How it was run: as §1
# SPIC = target: T8, SPIC (Homo sapiens, UniProt Q8N5J4 1-248); details: protein: recombinant; tags: N-terminal GST; dsDNA, one strand shown
# T8 sequence: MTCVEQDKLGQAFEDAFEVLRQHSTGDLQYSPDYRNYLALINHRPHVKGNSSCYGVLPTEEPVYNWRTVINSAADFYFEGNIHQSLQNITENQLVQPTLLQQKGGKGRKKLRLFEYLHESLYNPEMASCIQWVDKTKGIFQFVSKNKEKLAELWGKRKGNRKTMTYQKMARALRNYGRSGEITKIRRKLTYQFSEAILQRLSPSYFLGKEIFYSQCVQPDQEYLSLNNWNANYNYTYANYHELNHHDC
# How it was run: as §1
# ELF4 = ELF4 (Homo sapiens, UniProt Q99607 1-663); details: protein: recombinant; tags: N-terminal GST; dsDNA, one strand shown
# How it was run: as §1
# ELK4 = target: T9, ELK4 (Homo sapiens, UniProt P28324-2 1-405); details: protein: recombinant; tags: N-terminal GST; dsDNA, one strand shown
# T9 sequence: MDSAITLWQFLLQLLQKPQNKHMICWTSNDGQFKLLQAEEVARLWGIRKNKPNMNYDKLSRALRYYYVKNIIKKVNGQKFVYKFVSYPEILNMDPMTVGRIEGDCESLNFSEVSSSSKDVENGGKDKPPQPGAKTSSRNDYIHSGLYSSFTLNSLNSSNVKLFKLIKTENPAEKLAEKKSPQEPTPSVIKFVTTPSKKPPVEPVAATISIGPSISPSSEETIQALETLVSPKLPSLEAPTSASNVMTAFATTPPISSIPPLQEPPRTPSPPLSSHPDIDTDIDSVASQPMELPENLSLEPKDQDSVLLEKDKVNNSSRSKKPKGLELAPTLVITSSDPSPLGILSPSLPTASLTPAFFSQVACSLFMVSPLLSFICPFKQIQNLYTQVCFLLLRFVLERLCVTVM
# How it was run: as §1
# ETV2 = target: T10, ETV2 (Homo sapiens, UniProt O00321 1-342); details: protein: recombinant; tags: N-terminal GST; dsDNA, one strand shown
# T10 sequence: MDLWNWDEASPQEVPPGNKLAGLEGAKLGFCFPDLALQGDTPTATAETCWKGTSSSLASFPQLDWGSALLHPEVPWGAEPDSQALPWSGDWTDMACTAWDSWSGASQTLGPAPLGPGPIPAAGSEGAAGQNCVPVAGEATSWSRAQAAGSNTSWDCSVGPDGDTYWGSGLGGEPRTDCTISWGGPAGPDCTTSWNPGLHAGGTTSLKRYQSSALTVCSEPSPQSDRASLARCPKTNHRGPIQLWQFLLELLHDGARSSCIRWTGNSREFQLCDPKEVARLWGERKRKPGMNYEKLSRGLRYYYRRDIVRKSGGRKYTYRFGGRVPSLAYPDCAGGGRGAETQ
# How it was run: as §1
# ELF3 = target: T11, ELF3 (Homo sapiens, UniProt P78545 1-371); details: protein: recombinant; tags: N-terminal GST; dsDNA, one strand shown
# T11 sequence: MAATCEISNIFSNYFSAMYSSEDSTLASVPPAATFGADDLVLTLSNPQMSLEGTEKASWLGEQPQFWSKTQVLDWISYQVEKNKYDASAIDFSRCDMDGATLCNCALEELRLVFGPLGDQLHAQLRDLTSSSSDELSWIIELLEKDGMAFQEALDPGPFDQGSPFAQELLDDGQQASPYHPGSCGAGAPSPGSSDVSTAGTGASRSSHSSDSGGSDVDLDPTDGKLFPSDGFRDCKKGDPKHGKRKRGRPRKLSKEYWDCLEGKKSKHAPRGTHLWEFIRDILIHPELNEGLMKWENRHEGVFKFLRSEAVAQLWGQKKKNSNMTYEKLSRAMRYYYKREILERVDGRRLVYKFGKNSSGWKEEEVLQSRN
# How it was run: as §1
# CRX = CRX (Homo sapiens, UniProt O43186 1-299); details: protein: recombinant; tags: N-terminal GST; dsDNA, one strand shown
# How it was run: as §1
# ETV1 = ETV1 (Homo sapiens, UniProt P50549 1-477); details: protein: recombinant; tags: N-terminal GST; dsDNA, one strand shown
# How it was run: as §1
# Chain of SPIB (Q01892 whole entry): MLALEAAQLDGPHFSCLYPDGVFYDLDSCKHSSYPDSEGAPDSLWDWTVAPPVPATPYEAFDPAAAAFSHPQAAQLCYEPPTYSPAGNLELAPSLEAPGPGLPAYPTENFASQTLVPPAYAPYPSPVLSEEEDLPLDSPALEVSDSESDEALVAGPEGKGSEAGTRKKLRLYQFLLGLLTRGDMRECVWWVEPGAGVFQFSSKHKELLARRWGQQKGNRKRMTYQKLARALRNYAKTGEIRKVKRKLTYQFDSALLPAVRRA
# Chain of ETV5 (P41161 whole entry): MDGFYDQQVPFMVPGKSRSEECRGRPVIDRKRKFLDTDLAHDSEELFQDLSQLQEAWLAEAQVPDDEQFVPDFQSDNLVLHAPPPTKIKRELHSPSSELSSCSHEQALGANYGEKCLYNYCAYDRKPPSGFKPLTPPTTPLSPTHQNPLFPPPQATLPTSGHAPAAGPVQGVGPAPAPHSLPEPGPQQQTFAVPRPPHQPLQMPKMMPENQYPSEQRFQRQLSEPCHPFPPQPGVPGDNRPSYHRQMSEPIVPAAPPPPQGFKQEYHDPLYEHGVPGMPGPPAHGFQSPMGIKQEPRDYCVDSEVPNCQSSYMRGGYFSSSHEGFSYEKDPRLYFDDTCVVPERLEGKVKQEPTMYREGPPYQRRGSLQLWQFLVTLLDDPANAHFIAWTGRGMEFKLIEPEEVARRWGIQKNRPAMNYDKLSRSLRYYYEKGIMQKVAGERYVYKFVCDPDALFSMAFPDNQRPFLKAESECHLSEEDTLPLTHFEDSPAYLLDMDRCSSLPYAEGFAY
# Chain of HSF1 (Q00613 whole entry): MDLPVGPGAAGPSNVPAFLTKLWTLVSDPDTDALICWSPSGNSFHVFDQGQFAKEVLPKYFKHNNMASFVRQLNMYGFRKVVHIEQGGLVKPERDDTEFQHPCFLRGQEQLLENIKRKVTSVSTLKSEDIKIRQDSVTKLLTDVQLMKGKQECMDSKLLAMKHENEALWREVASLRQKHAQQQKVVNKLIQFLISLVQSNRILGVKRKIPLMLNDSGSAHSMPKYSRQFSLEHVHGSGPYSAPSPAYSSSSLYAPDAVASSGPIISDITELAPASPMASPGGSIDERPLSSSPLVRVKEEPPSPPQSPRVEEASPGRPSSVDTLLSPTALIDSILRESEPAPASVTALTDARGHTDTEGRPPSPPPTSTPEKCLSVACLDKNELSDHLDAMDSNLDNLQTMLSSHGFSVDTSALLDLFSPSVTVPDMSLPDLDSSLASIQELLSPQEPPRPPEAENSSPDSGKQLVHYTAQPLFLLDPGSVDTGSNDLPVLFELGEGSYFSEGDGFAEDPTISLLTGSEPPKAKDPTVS
# Chain of ELF1 (P32519 whole entry): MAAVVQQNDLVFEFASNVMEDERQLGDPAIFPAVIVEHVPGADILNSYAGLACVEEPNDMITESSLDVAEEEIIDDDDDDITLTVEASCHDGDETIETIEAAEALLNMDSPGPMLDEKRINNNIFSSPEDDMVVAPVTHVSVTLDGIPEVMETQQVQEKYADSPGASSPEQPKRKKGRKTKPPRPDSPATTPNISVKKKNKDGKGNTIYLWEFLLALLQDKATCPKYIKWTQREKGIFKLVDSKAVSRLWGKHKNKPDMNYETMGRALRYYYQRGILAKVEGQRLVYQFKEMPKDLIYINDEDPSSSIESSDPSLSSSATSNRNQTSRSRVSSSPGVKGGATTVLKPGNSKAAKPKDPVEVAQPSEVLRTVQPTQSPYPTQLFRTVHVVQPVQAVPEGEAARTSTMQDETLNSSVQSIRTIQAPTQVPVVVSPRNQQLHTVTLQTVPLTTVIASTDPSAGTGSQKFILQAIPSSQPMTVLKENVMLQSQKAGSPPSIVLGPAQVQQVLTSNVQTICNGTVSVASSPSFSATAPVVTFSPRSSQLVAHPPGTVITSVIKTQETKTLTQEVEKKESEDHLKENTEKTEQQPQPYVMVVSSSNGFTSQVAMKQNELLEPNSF
# Chain of ELF4 (Q99607 whole entry): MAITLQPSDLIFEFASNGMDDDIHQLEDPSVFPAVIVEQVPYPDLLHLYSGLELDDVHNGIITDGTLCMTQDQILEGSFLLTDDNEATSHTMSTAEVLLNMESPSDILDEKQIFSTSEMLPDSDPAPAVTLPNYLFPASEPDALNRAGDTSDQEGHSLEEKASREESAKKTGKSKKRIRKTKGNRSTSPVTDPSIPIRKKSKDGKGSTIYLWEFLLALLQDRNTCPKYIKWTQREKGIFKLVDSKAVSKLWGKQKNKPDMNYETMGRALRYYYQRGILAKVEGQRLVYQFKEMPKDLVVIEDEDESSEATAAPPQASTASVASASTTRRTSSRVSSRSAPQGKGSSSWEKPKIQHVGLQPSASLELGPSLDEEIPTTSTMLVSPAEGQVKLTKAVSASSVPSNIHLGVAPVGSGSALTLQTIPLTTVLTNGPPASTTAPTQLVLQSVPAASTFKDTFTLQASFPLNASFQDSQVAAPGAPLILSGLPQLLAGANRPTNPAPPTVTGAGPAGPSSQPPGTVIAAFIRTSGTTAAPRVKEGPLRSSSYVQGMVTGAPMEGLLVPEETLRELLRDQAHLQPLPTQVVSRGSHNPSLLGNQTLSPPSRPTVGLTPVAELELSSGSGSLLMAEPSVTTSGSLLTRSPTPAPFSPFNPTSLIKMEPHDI
# Chain of CRX (O43186 whole entry): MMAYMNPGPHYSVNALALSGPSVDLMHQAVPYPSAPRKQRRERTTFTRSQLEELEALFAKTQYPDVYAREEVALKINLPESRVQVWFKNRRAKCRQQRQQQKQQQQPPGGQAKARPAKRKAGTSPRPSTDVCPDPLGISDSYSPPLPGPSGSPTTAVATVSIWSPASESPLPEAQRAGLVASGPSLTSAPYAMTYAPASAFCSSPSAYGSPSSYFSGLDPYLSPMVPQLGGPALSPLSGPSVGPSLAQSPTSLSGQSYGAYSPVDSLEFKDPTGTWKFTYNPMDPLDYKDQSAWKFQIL
# Chain of ETV1 (P50549 whole entry): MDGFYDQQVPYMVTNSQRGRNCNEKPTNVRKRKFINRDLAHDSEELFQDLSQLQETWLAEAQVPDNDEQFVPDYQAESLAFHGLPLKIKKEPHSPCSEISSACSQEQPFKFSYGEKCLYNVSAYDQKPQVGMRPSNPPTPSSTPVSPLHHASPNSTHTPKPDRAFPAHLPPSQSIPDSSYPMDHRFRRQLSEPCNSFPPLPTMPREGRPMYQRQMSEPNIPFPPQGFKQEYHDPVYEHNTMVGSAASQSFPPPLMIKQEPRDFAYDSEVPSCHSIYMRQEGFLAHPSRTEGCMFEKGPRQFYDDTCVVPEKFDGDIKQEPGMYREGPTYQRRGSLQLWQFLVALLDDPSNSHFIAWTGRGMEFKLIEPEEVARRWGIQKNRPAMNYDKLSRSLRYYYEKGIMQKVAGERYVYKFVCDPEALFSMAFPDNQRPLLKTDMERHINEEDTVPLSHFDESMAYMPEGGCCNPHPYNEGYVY
sequence,measurement,setting,value
GCCCCT,binding signal,FLI1,"1.22 fold enrichment (6-mer frequency, TF over GST control)"
same,binding signal,ELK1,"1.2 fold enrichment (6-mer frequency, TF over GST control)"
same,binding signal,GABPA,"1.24 fold enrichment (6-mer frequency, TF over GST control)"
same,binding signal,ERG,"1.23 fold enrichment (6-mer frequency, TF over GST control)"
same,binding signal,ELF1,"1.37 fold enrichment (6-mer frequency, TF over GST control)"
same,binding signal,EHF,"1.43 fold enrichment (6-mer frequency, TF over GST control)"
same,binding signal,SPI1,"1.29 fold enrichment (6-mer frequency, TF over GST control)"
same,binding signal,SPIB,"1.21 fold enrichment (6-mer frequency, TF over GST control)"
same,binding signal,ELK3,"1.36 fold enrichment (6-mer frequency, TF over GST control)"
same,binding signal,FEV,"1.39 fold enrichment (6-mer frequency, TF over GST control)"
same,binding signal,ETV5,"1.39 fold enrichment (6-mer frequency, TF over GST control)"
same,binding signal,HSF1,"1.13 fold enrichment (6-mer frequency, TF over GST control)"
same,binding signal,SPIC,"1.22 fold enrichment (6-mer frequency, TF over GST control)"
same,binding signal,ELF4,"1.4 fold enrichment (6-mer frequency, TF over GST control)"
same,binding signal,ELK4,"1.37 fold enrichment (6-mer frequency, TF over GST control)"
same,binding signal,ETV2,"1.28 fold enrichment (6-mer frequency, TF over GST control)"
same,binding signal,ELF3,"1.24 fold enrichment (6-mer frequency, TF over GST control)"
same,binding signal,CRX,"1.12 fold enrichment (6-mer frequency, TF over GST control)"
same,binding signal,ETV1,"1.34 fold enrichment (6-mer frequency, TF over GST control)"
